# Records with an inconclusive call do not appear. Active and inactive are the calls of the source. Rule for the calls, unless noted: active = hit-call score of the fitted dose curve at least 0.9, where 1 is the maximum; inactive = score below 0.9.
# How the values were obtained:
# [1] = target: human RAR-related Orphan Receptor gamma (RORg), RORC (gene 6097) (UniProt P51449); assay: ATG_RORg_TRANS: Attagene TRANS-FACTORIAL HepG2 Assay for human RAR-related Orphan Receptor gamma (RORg) (AID 2283011; active = hit-call score of the fitted dose curve at least 0.9, where 1 is the maximum)
# Sequence of human RAR-related Orphan Receptor gamma (RORg), RORC (gene 6097) (P51449 whole entry, looked up, the tested form may be a part): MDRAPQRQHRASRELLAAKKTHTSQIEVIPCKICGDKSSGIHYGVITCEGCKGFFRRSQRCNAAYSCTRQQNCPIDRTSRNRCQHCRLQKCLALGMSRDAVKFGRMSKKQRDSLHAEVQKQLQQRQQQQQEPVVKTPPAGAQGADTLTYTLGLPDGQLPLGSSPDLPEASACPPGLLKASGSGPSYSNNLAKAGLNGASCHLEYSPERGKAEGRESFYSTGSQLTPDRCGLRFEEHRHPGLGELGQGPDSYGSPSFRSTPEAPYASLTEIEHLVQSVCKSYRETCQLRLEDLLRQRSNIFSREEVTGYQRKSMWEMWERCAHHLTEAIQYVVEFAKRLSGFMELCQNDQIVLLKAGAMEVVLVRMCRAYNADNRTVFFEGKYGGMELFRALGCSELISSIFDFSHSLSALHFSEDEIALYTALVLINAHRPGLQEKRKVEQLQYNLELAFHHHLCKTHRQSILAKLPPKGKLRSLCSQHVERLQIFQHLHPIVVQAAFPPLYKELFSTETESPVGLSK
# Procedure, shortened: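 Reporter transcripts from a transfected RORg-GAL4 chimera in HepG2 cells were quantified 24 h after dosing by RT-PCR, 6-FAM labelling, HpaI digestion and capillary electrophoresis; increases over DMSO baseline were fitted.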
# [2] = read-out: E-selectin (Homo sapiens) (UniProt P16581); assay: BSK_3C_Eselectin: BioMAP Diversity Plus: 3C Assay for Eselectin Biomarker Activity (AID 2283015); conditions: primary human endothelial cells (HUVEC); actives raise or lower the signal;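 for outcome: cell surface E-selectin protein quantified by ELISA 24 h after dosing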
# Procedure, shortened: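 E-selectin ELISA readout, fitted bidirectionally relative to DMSO, taken 24 h post-dosing in HUVEC cultures of the 3C system. Overt cytotoxicity tracked with sulforhodamine B staining of parallel wells.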
# [3] = read-out: Interleukin-1 alpha (IL1a), IL1A (gene 3552); assay: BSK_BE3C_IL1a: BioMAP Diversity Plus: BE3C Assay for Interleukin-1 alpha (IL1a) Biomarker Activity (AID 2283016); conditions: primary human bronchial epithelial cells; actives raise or lower the signal
# Procedure, shortened: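 Cultures of primary human bronchial epithelial cells receive test chemical. After 24 h, IL-1a is quantified by ELISA, while parallel wells are fixed in TCA and SRB-stained for total protein. Changes in either direction are fitted relative to DMSO.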
# [4] = read-out: Monocyte Chemoattractant Protein-1 (MCP1), CCL2 (gene 6347); assay: BSK_3C_MCP1: BioMAP Diversity Plus: 3C Assay for Monocyte Chemoattractant Protein-1 (MCP1) Biomarker Activity (AID 2283017); conditions: primary human endothelial cells (HUVEC); actives raise or lower the signal
# Procedure, shortened: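 MCP-1 was measured by ELISA 24 h after dosing in primary HUVEC 3C cultures and fitted in both directions relative to DMSO; cytotoxicity was checked by SRB total-protein staining in parallel wells.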
# [5] = read-out: Monocyte Chemoattractant Protein-1 (MCP1), CCL2 (gene 6347); assay: BSK_4H_MCP1: BioMAP Diversity Plus: 4H Assay for Monocyte Chemoattractant Protein-1 (MCP1) Biomarker Activity (AID 2283018); conditions: primary human endothelial cells (HUVEC); actives raise or lower the signal
# Procedure, shortened: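 Readout: MCP-1 ELISA on compound-treated HUVEC, sampled 24 h post-dosing. Baseline and negative control DMSO; bidirectional fit. Overt toxicity checked alongside by sulforhodamine B protein staining at time of biomarker measurement.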
# [6] = read-out: Human Leukocyte Antigen - DR isotype (HLADR), HLA-DRA (gene 3122); assay: BSK_3C_HLADR: BioMAP Diversity Plus: 3C Assay for Human Leukocyte Antigen - DR isotype (HLADR) Biomarker Activity (AID 2283019); conditions: primary human endothelial cells (HUVEC); actives raise or lower the signal;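 for outcome: ELISA of cell-surface HLA-DR on HUVEC 24 h after dosing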
# Procedure, shortened: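 Bidirectional fitting against DMSO was applied to the HLA-DR ELISA signal from human umbilical vein endothelial cells, 24 h post-dose. Cytotoxicity came from parallel SRB total-protein staining; 3C proliferation was counted by SRB at 48 h.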
# [7] = read-out: Interleukin-8 (IL8), CXCL8 (gene 3576); assay: BSK_3C_IL8: BioMAP Diversity Plus: 3C Assay for Interleukin-8 (IL8) Biomarker Activity (AID 2283020); conditions: primary human endothelial cells (HUVEC); actives raise or lower the signal
# Procedure, shortened: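 Human vascular endothelial cells (umbilical vein) in the 3C system; IL-8 level detected by ELISA at 24 h post-dose, with DMSO as baseline.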
# [8] = read-out: Monokine induced gamma interferon (MIG), CXCL9 (gene 4283); assay: BSK_3C_MIG: BioMAP Diversity Plus: 3C Assay for Monokine induced gamma interferon (MIG) Biomarker Activity (AID 2283021); conditions: primary human endothelial cells (HUVEC); actives raise or lower the signal;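 for AC50: MIG protein level measured by immunoassay in the treated endothelial cultures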
# Procedure, shortened: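 After 24 h of treatment, human umbilical vein endothelial cultures (3C system) had their MIG biomarker level determined by ELISA, with DMSO serving as negative control.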
# [9] = BSK_3C_SRB: Viability Assessment in the BioMAP Diversity Plus: 3C Assay (AID 2283023); conditions: primary human endothelial cells (HUVEC);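 note: fitted both ways against DMSO so a hit may be signal rise or drop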
# Procedure, shortened: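 Cytotoxicity readout in parallel HUVEC 3C cultures: after 24 h compound exposure, cells fixed with 10% TCA, stained with 0.1% SRB and read at 560 nm. Gain or loss relative to DMSO fitted.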
# [10] = read-out: Matrix Metallopeptidase 1 (MMP1), MMP1 (gene 4312); assay: BSK_BE3C_MMP1: BioMAP Diversity Plus: BE3C Assay for Matrix Metallopeptidase 1 (MMP1) Biomarker Activity (AID 2283024); conditions: primary human bronchial epithelial cells; actives raise or lower the signal
# Procedure, shortened: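 Dose cells, wait 24 h, run MMP1 ELISA; cells are human bronchial epithelial primaries. Both increases and decreases relative to DMSO counted.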
# [11] = read-out: Pselectin, SELP (gene 6403); assay: BSK_4H_Pselectin: BioMAP Diversity Plus: 4H Assay for Pselectin Biomarker Activity (AID 2283026); conditions: primary human endothelial cells (HUVEC); actives raise or lower the signal
# Procedure, shortened: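 Human vascular endothelium from umbilical vein; P-selectin measured by ELISA at 24 h post-dose, with cytotoxicity checked by sulforhodamine B total-protein staining in parallel cultures (0.1% SRB after 10% TCA fixation, read at 560 nm).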
# [12] = BSK_4H_SRB: Viability Assessment in the BioMAP Diversity Plus: 4H Assay (AID 2283027); conditions: primary human endothelial cells (HUVEC);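 note: cells exposed to compound for 24 h before staining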;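 for AC50: curves fitted both ways versus DMSO so AC50 may be loss or gain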
# Procedure, shortened: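 Human umbilical vein endothelial cells, 24 h after chemical dosing; total protein measured by 0.1% sulforhodamine B staining after 10% TCA fixation, read at 560 nm. Bidirectional fitting against DMSO.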
# [13] = BSK_BE3C_SRB: Viability Assessment in the BioMAP Diversity Plus: BE3C Assay (AID 2283028); conditions: primary human bronchial epithelial cells
# Procedure, shortened: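 Cytotoxicity read-out: SRB (0.1%) staining of TCA-fixed (10%) human lung bronchial epithelial cells, absorbance 560 nm, 24 h post-dosing. Curves fitted both directions relative to DMSO.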
# [14] = read-out: Thrombomodulin, THBD (gene 7056); assay: BSK_3C_Thrombomodulin: BioMAP Diversity Plus: 3C Assay for Thrombomodulin Biomarker Activity (AID 2283029); conditions: primary human endothelial cells (HUVEC); actives raise or lower the signal
# Procedure, shortened: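 Thrombomodulin ELISA, human primary HUVEC, 24 h post-dose; data fitted in both directions relative to DMSO.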
# [15] = read-out: Urokinase-type plasminogen activator receptor (uPAR), PLAUR (gene 5329); assay: BSK_4H_uPAR: BioMAP Diversity Plus: 4H Assay for Urokinase-type plasminogen activator receptor (uPAR) Biomarker Activity (AID 2283030); conditions: primary human endothelial cells (HUVEC); actives raise or lower the signal
# Procedure, shortened: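 uPAR level read by ELISA on HUVEC cultures (BioMAP 4H) 24 h post-dosing, analyzed for gain or loss relative to DMSO. Parallel SRB staining assessed overt cytotoxicity.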
# [16] = target: human Retinoid X Receptor beta (RXRb), RXRB (gene 6257) (UniProt P28702); assay: ATG_RXRb_TRANS: Attagene TRANS-FACTORIAL HepG2 Assay for human Retinoid X Receptor beta (RXRb) (AID 2283013; active = hit-call score of the fitted dose curve at least 0.9, where 1 is the maximum)
# Sequence of human Retinoid X Receptor beta (RXRb), RXRB (gene 6257) (P28702 whole entry, looked up): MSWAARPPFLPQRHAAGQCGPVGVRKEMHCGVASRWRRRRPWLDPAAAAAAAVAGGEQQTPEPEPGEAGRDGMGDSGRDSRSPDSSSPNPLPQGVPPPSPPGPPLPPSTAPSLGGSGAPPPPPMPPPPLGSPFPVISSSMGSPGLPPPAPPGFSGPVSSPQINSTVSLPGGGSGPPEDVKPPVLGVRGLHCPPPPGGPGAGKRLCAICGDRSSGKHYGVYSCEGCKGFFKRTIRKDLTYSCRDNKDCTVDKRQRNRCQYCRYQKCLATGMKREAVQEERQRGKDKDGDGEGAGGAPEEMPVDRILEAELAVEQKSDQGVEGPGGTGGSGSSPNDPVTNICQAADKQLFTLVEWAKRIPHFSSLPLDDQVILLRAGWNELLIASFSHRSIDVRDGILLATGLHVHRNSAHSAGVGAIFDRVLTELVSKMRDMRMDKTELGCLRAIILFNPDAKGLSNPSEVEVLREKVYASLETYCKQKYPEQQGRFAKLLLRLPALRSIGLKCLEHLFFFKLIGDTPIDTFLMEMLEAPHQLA
# Procedure, shortened: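 Multiplexed TRANS reporter assay in HepG2; 24 h dosing; reporter mRNA by RT-PCR/CE fluorescence; gain-of-signal relative to DMSO.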
# [17] = target: human Thyroid Receptor alpha (THRa1), THRA (gene 7067) (UniProt P10827); assay: ATG_THRa1_TRANS: Attagene TRANS-FACTORIAL HepG2 Assay for human Thyroid Receptor alpha (THRa1) (AID 2283014; active = hit-call score of the fitted dose curve at least 0.9, where 1 is the maximum)
# Sequence of human Thyroid Receptor alpha (THRa1), THRA (gene 7067) (P10827 whole entry, looked up, the tested form may be a part): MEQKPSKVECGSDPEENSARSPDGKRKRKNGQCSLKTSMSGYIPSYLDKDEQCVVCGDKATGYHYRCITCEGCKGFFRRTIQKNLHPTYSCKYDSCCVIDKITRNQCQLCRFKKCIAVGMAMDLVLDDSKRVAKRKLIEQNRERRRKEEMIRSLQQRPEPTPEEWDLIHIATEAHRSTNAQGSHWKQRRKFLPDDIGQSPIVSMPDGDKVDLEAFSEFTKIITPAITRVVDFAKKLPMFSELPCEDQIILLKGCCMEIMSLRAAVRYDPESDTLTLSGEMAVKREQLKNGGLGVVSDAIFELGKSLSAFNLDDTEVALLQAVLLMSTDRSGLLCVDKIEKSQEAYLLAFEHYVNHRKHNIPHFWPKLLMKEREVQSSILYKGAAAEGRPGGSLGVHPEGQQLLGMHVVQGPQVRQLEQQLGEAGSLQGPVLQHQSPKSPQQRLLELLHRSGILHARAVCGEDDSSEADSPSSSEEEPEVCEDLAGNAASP
# Procedure, shortened: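 Transcripts from GAL4-UAS-driven reporters, measured after 24 h compound exposure by RT-PCR plus capillary electrophoresis of 6-FAM-labeled fragments, were fitted for gain of signal relative to DMSO. Cells: transiently transfected HepG2 expressing NR-Gal4 chimeras.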
# [18] = target: human Vitamin D Receptor (VDR), VDR (gene 7421) (UniProt P11473); assay: ATG_VDR_TRANS: Attagene TRANS-FACTORIAL HepG2 Assay for human Vitamin D Receptor (VDR) (AID 2283022; active = hit-call score of the fitted dose curve at least 0.9, where 1 is the maximum)
# Sequence of human Vitamin D Receptor (VDR), VDR (gene 7421) (P11473 whole entry, looked up, the tested form may be a part): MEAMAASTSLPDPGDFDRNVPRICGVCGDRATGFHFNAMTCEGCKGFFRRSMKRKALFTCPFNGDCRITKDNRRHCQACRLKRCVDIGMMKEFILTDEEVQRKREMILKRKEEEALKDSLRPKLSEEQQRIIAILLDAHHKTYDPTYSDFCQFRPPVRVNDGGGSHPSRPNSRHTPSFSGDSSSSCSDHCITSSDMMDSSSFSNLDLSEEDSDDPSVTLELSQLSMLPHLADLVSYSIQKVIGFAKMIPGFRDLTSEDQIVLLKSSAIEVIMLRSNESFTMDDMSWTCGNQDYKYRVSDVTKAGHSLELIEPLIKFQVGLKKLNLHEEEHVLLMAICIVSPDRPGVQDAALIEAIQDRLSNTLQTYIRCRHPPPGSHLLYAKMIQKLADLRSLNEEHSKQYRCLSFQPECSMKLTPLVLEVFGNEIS
# Procedure, shortened: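 Transactivation by an exogenous VDR-Gal4 chimera in transiently transfected HepG2 cells was measured as reporter transcript level 24 hours after chemical treatment. RT-PCR products were analysed by capillary electrophoresis and fitted in the positive direction relative to DMSO.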
# [19] = BSK_3C_Vis: BioMAP Diversity Plus: 3C Assay for Morphology Visualization (AID 2283025); conditions: primary human endothelial cells (HUVEC);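 note: fitted both ways so gain or loss versus DMSO counts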;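 for AC50: light microscopy image of cell morphology used as background control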
# Procedure, shortened: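 Endothelial cells from human umbilical vein were treated with test chemicals for 24 h and inspected by light microscopy for changes in cell conformation.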
# Sequence of E-selectin (Homo sapiens) (P16581 whole entry, looked up): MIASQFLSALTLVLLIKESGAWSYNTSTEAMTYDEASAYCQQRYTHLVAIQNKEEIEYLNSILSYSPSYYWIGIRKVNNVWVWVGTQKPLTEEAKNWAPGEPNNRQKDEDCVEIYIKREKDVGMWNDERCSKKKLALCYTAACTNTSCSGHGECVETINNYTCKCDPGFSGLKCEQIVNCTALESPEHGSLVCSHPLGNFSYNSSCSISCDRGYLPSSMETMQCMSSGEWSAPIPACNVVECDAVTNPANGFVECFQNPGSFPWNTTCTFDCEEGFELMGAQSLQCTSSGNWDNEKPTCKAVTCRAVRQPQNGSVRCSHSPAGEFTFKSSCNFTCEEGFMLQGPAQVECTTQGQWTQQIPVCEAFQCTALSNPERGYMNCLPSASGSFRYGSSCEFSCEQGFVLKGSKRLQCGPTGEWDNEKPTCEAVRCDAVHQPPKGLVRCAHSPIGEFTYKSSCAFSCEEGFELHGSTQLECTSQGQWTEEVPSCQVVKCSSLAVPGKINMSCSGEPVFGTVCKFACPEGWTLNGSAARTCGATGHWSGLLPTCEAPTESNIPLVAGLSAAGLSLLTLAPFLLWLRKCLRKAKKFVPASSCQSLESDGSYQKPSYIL
compound,measurement,setting,value
COCc1nnc(-c2ccc[n+]([O-])c2)n1-c1c(Cl)c(Cl)cc2[nH]c(=O)c(=O)[nH]c12,outcome,[1],inactive
same,outcome,[2],inactive
same,outcome,[3],inactive
same,outcome,[4],inactive
same,outcome,[5],inactive
same,outcome,[6],inactive
same,outcome,[7],inactive
same,outcome,[8],inactive
same,outcome,[9],inactive
same,outcome,[10],inactive
same,outcome,[11],inactive
same,outcome,[12],inactive
same,outcome,[13],inactive
same,outcome,[14],inactive
same,outcome,[15],inactive
CCCCC(CC)C(=O)OCCOCCOCCOC(=O)C(CC)CCCC (stereo unspecified),outcome,[2],inactive
same,outcome,[3],inactive
same,outcome,[4],inactive
same,outcome,[5],inactive
same,outcome,[6],inactive
same,outcome,[7],inactive
same,outcome,[8],inactive
same,outcome,[9],inactive
same,outcome,[10],inactive
same,outcome,[11],inactive
same,outcome,[12],inactive
same,outcome,[13],inactive
same,outcome,[14],inactive
same,outcome,[15],inactive
OC(Cn1cncn1)(Cn1cncn1)c1ccc(F)cc1F,outcome,[16],inactive
same,outcome,[17],inactive
same,outcome,[2],inactive
same,outcome,[3],inactive
same,outcome,[5],inactive
same,outcome,[6],inactive
same,outcome,[7],inactive
same,outcome,[8],inactive
same,outcome,[18],inactive
same,outcome,[9],inactive
same,outcome,[10],inactive
same,outcome,[19],inactive
same,outcome,[11],inactive
same,outcome,[12],inactive
same,outcome,[13],inactive
same,outcome,[14],inactive
same,outcome,[15],inactive
NC(N)=O,outcome,[16],inactive
same,outcome,[2],inactive
same,outcome,[3],inactive
same,outcome,[4],inactive
same,outcome,[5],inactive
same,outcome,[6],inactive
same,outcome,[7],inactive
same,outcome,[8],inactive
same,outcome,[9],inactive
same,outcome,[10],inactive
same,outcome,[11],inactive
same,outcome,[12],inactive
same,outcome,[13],inactive
same,outcome,[15],inactive
OC(CCl)CCl,outcome,[2],inactive
same,outcome,[3],inactive
same,outcome,[4],inactive
same,outcome,[5],inactive
same,outcome,[6],inactive
same,outcome,[7],inactive
same,outcome,[8],inactive
same,outcome,[18],inactive
same,outcome,[9],inactive
same,outcome,[10],inactive
same,outcome,[19],inactive
same,outcome,[11],inactive
same,outcome,[12],inactive
same,outcome,[13],inactive
same,outcome,[15],inactive
CCCCCCCCCCCCCCO,AC50,[16],45.4 µM (active)
same,outcome,[17],inactive
same,AC50,[2],36.7 µM (active)
same,outcome,[3],inactive
same,AC50,[5],29.6 µM (active)
same,AC50,[6],36.7 µM (active)
same,AC50,[7],30.4 µM (active)
same,AC50,[8],30.7 µM (active)
same,outcome,[18],inactive
same,AC50,[9],31.3 µM (active)
same,outcome,[10],inactive
same,AC50,[19],37.5 µM (active)
same,AC50,[11],33.1 µM (active)
same,AC50,[12],34 µM (active)
same,outcome,[13],inactive
same,outcome,[14],inactive
same,AC50,[15],32.6 µM (active)
Cc1nc(-c2ccccn2)ncc1C(=O)Nn1cc(C)c2cc(F)ccc21,outcome,[17],inactive
same,outcome,[2],inactive
same,outcome,[3],inactive
same,outcome,[5],inactive
same,AC50,[6],20 µM (active)
same,outcome,[7],inactive
same,outcome,[8],inactive
same,outcome,[18],inactive
same,AC50,[9],20 µM (active)
same,outcome,[10],inactive
same,outcome,[19],inactive
same,outcome,[11],inactive
same,outcome,[12],inactive
same,outcome,[13],inactive
same,outcome,[14],inactive
same,outcome,[15],inactive
NC(=O)N(O)[C@@H]1COc2cc(OCc3ccccc3)ccc21,outcome,[2],inactive
same,outcome,[3],inactive
same,outcome,[5],inactive
same,outcome,[6],inactive
same,outcome,[7],inactive
same,outcome,[8],inactive
same,outcome,[18],inactive
same,outcome,[9],inactive
same,outcome,[10],inactive
same,outcome,[11],inactive
same,outcome,[12],inactive
same,outcome,[13],inactive
same,outcome,[15],inactive
